Results on one sequence are retold here after PMC7862700, “An all-to-all approach to the identification of sequence-specific readers for epigenetic DNA modifications on cytosine”.

Holding throughout (experiment): DAPPL (digital affinity profiling via proximity ligation, sequencing); 10 mM Tris-HCl pH 7.5, 50 mM NaCl, 1 mM DTT, 4% glycerol, room temperature, 30 min; GST-TFs on glutathione beads, 16-mer random dsDNA library, 0.1% formaldehyde crosslink after washing; high values mean tight binding
What all share (settings): protein: recombinant; tags: N-terminal GST; dsDNA, one strand shown

The target in one experiment is T1, ELK1 (Homo sapiens, UniProt P19419 1-428).
T1 sequence: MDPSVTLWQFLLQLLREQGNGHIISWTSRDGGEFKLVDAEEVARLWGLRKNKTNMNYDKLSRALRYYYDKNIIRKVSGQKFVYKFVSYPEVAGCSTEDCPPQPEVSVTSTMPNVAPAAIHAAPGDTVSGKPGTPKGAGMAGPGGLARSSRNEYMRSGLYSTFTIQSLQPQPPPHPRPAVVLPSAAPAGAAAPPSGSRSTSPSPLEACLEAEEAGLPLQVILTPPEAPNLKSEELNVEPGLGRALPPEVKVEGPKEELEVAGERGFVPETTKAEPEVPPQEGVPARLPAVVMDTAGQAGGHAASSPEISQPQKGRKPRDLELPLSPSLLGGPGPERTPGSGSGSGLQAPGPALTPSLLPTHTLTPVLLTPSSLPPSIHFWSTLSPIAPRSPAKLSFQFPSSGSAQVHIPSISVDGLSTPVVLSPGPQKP
The essentials: (§1)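 Beads coated with glutathione captured GST-fused human transcription factors that had been expressed in yeast, and the factors were then given DNA barcodes and pooled with a tag-only sample. The pools were incubated with 200 nmole of a random double-stranded 16-mer DNA library in Tris/NaCl/DTT/glycerol buffer for 30 min at room temperature, washed, crosslinked with 0.1% formaldehyde and proximity-ligated with BsaI/T4 ligase at 37 °C for 1 h. PCR amplification and Illumina NextSeq500 sequencing came last. Binding signal is each hexamer's read frequency for a factor divided by its frequency for the tag-only sample.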

For the next experiment, the target named is T2, GABPA (Homo sapiens, UniProt Q06546 1-454).
T2 sequence: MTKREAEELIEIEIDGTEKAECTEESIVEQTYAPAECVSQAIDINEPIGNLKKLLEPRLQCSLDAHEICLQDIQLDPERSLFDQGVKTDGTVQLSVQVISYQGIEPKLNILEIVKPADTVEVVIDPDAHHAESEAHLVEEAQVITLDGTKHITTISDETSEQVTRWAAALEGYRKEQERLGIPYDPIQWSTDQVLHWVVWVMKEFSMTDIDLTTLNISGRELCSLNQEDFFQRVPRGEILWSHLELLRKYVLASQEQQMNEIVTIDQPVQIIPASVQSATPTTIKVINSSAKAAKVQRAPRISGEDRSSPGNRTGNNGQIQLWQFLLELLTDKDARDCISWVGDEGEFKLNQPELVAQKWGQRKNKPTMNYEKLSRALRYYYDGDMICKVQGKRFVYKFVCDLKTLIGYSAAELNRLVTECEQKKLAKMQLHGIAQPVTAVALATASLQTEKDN
The essentials:
as §1

A further experiment deals with T3, ERG (Homo sapiens, UniProt P11308 1-479).
T3 sequence: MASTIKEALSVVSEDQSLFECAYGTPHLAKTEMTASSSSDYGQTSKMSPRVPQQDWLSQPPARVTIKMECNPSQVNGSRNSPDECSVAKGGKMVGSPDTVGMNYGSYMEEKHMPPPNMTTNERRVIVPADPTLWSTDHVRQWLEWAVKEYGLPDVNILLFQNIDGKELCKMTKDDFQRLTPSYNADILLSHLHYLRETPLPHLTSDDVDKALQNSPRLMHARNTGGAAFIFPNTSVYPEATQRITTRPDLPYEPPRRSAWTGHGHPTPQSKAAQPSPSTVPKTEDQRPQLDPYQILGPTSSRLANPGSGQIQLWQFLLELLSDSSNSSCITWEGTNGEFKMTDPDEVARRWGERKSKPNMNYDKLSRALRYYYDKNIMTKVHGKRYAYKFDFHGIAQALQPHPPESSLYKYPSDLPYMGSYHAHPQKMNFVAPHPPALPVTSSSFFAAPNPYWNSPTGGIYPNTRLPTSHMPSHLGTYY
The essentials: as §1

For a further experiment, the target named is ELF1 (Homo sapiens, UniProt P32519 1-619). The essentials: as §1
In another experiment the target is T4, EHF (Homo sapiens, UniProt Q9NZC4 1-300).
T4 sequence: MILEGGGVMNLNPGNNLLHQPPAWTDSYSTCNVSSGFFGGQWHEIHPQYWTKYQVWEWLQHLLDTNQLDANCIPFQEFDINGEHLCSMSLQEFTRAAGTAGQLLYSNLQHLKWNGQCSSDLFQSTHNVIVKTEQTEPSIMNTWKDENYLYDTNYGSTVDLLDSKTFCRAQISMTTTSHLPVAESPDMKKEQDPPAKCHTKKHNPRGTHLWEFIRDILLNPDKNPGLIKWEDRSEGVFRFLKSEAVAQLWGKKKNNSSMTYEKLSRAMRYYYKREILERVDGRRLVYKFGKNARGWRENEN
The essentials: as §1

For the next experiment, the target named is T5, FEV (Homo sapiens, UniProt Q99581 1-238).
T5 sequence: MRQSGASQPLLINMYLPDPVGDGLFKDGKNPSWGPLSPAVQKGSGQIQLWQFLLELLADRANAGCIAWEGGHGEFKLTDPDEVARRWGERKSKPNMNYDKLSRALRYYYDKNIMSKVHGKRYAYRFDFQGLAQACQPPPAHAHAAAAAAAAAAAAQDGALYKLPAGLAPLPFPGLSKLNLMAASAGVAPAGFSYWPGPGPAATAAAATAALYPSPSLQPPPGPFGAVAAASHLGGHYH
Put shortly: as §1

The target in another experiment is ETV5 (Homo sapiens, UniProt P41161 1-510). Put shortly:
as §1

Another experiment has as its target ELF4 (Homo sapiens, UniProt Q99607 1-663). Put shortly: as §1
The target in a further experiment is T6, ETV2 (Homo sapiens, UniProt O00321 1-342).
T6 sequence: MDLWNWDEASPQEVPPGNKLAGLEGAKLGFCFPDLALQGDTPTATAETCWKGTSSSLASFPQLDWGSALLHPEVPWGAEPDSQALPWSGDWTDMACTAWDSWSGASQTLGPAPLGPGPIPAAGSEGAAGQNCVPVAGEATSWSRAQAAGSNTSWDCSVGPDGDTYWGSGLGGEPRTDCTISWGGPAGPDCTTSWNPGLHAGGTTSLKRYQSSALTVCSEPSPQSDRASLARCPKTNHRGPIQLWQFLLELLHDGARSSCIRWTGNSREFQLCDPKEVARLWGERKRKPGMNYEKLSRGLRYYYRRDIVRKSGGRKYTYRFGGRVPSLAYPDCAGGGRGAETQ
Put shortly:
as §1

The next experiment concerns the target ETV1 (Homo sapiens, UniProt P50549 1-477). Put shortly:
as §1

The next experiment deals with T7, ETV3L (Homo sapiens, UniProt Q6ZN32 1-361).
T7 sequence: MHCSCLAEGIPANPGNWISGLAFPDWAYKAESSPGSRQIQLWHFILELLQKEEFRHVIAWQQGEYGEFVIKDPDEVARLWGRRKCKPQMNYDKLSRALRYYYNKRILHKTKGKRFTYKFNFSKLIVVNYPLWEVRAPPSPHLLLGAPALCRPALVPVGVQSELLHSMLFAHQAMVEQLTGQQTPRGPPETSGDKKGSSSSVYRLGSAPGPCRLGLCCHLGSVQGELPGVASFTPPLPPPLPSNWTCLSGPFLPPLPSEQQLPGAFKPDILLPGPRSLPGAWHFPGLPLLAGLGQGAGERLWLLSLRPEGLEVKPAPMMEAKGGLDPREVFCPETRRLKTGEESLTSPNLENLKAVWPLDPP
The essentials: as §1

The target of another experiment is T8, SPDEF (Homo sapiens, UniProt O95238 1-335).
T8 sequence: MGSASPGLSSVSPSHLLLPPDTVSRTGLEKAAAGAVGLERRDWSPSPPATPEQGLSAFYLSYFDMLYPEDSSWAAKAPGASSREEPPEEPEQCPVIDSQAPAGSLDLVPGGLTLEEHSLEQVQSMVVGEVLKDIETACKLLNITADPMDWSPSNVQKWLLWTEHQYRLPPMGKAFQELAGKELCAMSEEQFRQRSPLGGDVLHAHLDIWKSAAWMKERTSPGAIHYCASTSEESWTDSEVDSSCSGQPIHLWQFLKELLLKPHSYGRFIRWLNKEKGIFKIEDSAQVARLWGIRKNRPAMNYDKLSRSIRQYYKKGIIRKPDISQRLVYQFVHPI
Put shortly:
as §1

The next experiment deals with T9, ETV7 (Homo sapiens, UniProt Q9Y603 1-341).
T9 sequence: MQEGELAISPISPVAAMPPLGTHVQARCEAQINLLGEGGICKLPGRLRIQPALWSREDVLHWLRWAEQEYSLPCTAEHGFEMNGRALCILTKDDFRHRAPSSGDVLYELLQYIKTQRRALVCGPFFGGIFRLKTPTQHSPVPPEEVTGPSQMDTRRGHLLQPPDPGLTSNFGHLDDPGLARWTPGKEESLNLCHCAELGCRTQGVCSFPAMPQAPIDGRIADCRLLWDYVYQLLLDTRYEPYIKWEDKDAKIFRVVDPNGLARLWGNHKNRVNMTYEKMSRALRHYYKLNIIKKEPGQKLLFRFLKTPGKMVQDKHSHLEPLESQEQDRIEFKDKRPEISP
Put shortly: as §1

In another experiment the target is T10, ETV3 (Homo sapiens, UniProt P41162-2 1-143).
T10 sequence: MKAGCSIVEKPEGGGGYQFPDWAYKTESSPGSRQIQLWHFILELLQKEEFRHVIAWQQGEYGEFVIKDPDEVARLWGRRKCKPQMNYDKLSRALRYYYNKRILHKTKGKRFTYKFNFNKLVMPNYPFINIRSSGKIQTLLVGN
Put shortly: as §1

The next experiment concerns the target ETV6 (Homo sapiens, UniProt P41212 1-452). The essentials:
as §1

Chain of ETV5 (P41161 whole entry): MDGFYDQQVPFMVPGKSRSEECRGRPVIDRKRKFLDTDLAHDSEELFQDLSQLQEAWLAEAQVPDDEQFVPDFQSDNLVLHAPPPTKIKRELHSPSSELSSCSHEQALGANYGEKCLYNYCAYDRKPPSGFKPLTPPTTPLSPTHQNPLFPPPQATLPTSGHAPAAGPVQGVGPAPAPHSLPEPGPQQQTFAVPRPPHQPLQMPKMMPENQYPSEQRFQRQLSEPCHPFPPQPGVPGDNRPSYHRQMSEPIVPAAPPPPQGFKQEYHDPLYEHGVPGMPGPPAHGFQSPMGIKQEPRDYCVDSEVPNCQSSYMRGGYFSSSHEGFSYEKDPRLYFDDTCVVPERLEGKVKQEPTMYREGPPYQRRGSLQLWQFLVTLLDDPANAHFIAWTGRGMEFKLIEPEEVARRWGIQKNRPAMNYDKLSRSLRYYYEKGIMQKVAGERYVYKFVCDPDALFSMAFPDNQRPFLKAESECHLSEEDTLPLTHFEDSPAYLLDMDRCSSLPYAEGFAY
Chain of ELF4 (Q99607 whole entry): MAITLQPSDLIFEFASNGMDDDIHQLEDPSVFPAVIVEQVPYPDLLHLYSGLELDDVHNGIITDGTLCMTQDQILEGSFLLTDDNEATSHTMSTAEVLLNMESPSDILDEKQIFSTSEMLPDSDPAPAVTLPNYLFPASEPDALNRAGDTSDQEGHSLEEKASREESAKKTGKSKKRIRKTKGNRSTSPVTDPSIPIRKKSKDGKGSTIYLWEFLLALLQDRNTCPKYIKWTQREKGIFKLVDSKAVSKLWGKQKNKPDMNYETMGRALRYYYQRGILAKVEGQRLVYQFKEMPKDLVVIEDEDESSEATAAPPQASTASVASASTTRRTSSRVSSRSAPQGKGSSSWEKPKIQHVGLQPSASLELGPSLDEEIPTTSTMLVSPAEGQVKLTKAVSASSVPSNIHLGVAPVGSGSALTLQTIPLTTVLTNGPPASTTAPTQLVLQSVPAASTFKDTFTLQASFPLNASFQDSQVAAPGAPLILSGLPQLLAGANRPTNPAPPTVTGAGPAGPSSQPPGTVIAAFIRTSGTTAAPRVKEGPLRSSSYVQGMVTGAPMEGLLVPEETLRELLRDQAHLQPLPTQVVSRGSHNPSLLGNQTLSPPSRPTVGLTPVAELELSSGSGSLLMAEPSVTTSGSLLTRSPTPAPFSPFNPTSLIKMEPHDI
Chain of ELF1 (P32519 whole entry): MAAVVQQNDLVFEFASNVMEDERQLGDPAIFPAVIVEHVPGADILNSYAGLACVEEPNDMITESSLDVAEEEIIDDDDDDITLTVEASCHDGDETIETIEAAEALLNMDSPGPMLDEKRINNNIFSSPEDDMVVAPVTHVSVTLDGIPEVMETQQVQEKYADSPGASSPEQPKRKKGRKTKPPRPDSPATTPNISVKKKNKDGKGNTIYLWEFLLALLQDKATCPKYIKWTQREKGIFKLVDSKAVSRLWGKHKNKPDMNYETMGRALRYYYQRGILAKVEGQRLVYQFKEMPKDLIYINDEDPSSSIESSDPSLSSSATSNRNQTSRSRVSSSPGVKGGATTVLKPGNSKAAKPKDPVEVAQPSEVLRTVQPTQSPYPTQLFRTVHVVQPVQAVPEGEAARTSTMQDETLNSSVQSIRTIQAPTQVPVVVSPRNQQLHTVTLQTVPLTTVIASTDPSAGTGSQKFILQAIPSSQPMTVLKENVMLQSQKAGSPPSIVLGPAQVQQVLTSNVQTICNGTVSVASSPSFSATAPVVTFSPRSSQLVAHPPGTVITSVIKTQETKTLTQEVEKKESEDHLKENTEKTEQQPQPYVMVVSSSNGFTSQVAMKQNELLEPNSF
Chain of ETV1 (P50549 whole entry): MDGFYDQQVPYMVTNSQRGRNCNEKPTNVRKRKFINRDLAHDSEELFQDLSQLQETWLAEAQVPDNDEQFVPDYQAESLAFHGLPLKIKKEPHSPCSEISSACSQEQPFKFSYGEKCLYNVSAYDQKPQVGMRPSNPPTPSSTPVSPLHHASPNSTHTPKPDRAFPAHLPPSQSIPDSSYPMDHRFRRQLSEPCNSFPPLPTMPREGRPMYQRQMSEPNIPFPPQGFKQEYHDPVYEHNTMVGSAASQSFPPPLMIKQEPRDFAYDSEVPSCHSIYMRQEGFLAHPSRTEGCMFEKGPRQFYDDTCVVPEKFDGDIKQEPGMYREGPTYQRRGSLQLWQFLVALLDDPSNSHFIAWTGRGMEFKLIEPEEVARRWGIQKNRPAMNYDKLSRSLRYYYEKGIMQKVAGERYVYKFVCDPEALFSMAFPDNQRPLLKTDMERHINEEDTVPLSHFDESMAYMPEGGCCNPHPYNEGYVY
Chain of ETV6 (P41212 whole entry): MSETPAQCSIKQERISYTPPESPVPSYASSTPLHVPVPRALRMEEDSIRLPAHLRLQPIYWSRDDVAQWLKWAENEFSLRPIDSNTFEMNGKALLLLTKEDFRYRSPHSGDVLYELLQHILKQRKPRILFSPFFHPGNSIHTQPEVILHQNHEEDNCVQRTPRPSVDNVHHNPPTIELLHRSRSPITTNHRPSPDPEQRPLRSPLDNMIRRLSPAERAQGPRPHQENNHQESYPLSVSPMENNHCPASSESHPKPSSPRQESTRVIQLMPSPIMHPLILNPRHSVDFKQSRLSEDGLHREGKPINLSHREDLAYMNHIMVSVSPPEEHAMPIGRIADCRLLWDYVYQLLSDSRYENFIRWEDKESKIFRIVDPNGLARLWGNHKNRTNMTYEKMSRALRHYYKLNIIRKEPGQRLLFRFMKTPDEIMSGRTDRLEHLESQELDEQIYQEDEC

Consider CGCCGG, for which the binding signal is 1.21 fold enrichment (6-mer frequency, TF over GST control) with ELK1; 1.14 fold enrichment (6-mer frequency, TF over GST control) with GABPA; 1.19 fold enrichment (6-mer frequency, TF over GST control) with ERG; 1.03 fold enrichment (6-mer frequency, TF over GST control) in the experiment with ELF1; 1.19 fold enrichment (6-mer frequency, TF over GST control) with EHF; 1.4 fold enrichment (6-mer frequency, TF over GST control) in the experiment with FEV. In addition, the binding signal in the experiment with ETV5 is 1.15 fold enrichment (6-mer frequency, TF over GST control); in the experiment with ELF4, 1.02 fold enrichment (6-mer frequency, TF over GST control); with ETV2, 1.06 fold enrichment (6-mer frequency, TF over GST control); in the experiment with ETV1, 1.02 fold enrichment (6-mer frequency, TF over GST control); with ETV3L, 1.06 fold enrichment (6-mer frequency, TF over GST control); with SPDEF it was 1.05 fold enrichment (6-mer frequency, TF over GST control). Besides, the binding signal was 1.08 fold enrichment (6-mer frequency, TF over GST control) in the experiment with ETV7; 1.1 fold enrichment (6-mer frequency, TF over GST control) with ETV3; 1.05 fold enrichment (6-mer frequency, TF over GST control) in the experiment with ETV6.
